APOBEC3A inh: human APOBEC3A DNA deaminase inhibition; 330,000 compounds, 0.41% hits; AID 493011; inhibition, % at 20 µM; recombinant A3A, FAM/TAMRA ssDNA deamination fluorescence;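 active = at least 40% inhibition at 20 µM here, with at most 30% in a related deaminase screen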
Target sequence (P31941 whole entry, looked up): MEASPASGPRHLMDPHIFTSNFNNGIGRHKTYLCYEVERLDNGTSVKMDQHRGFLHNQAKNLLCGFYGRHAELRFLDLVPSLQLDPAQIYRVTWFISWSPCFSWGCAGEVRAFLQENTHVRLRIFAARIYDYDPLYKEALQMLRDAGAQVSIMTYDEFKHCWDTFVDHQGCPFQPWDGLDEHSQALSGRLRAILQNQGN
PfGluPho inh: PfG6PD (Plasmodium falciparum) enzyme inhibition; PfGluPho enzyme, NADPH resazurin-diaphorase fluorescence; inhibition, % at 20 µM; 350,000 compounds, 0.78% hits; AID 504690;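 active = inhibition reaching at least a set limit at 20 µM in the primary screen, cut at about 59% in these data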
APOBEC3G inh: APOBEC3G (human) deaminase inhibition; recombinant A3G, ssDNA deamination FAM/TAMRA fluorescence; inhibition, % at 20 µM; 330,000 compounds, 0.28% hits; AID 493012;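 active = inhibition of at least 40% at 20 µM, with no more than 30% in the related APOBEC3A deaminase screen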
H9c2 TAG inh: reduces triacylglycerol accumulation in H9c2 cells. Nile Red lipid (TAG) fluorescence; cells loaded with 200 µM oleic acid. inhibition, % at 12.5 µM. 230,000 compounds, 0.66% hits. AID 651582;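 active = pattern-corrected inhibition of lipid staining of at least 50% with the nuclear-stain viability signal not falling by more than 50%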
H9c2 protect: protects H9c2 cardiomyocytes from peroxide injury; AID 588492; 360,000 compounds, 0.63% hits; protection from H2O2 cell death, % at 20 µM; H2O2 injury protection, ATPLite, 2 h;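 active = compounds giving at least 50% protection of heart cells from peroxide-induced death in the single-dose screen, raw or plate-pattern-corrected value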
NadD block: inhibitors of Staphylococcus aureus NadD; purified NadD enzyme, colorimetric absorbance read-out; inhibition, % at 20 µM; 360,000 compounds, 0.78% hits; in the data active = inhibition above about 26%
A3G conf: APOBEC3G (human) deaminase inhibition, confirmed; shares compounds with APOBEC3G inh; recombinant A3G ssDNA deaminase, UDG/FAM-TAMRA fluorescence; inhibition, % at 20 µM; 890 compounds, 72% hits;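 active = inhibition reaching a set limit in any replicate at 20 µM, the limit being 80% of the first screen's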
UDG ctr A3G: counter-screen for APOBEC3G inhibitors: E. coli UDG. shares compounds with APOBEC3G inh. UDG counterscreen, FAM/TAMRA oligo fluorescence. inhibition, % at 20 µM. 710 tested, under 10 active. AID 504715;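 active = compounds giving 40% or more inhibition at 20 µM in any one of the three replicates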;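 also: inhibitors lower the FAM signal released by uracil excision and alkaline cleavage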
Target sequence (P12295 whole entry, looked up): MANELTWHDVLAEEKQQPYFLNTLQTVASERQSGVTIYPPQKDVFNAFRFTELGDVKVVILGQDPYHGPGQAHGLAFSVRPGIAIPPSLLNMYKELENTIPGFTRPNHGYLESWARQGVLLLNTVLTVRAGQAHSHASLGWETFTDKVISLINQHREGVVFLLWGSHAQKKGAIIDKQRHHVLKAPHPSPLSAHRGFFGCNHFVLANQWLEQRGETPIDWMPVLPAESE
Of the large screens only hits and unclear results are named; the others gave an inactive call (follow-up assays come after a bar, where shown). Hits are enriched below; roughly 2.9% of the tested compounds scored in any of these assays.

NNC(=O)c1ccc(CN2CCCCC2)o1	none (no result: H9c2 TAG inh)
COc1ccc(-n2sc3ccc(F)cc3c2=O)cc1	PfGluPho inh 112, APOBEC3G inh 67 | A3G conf 81 | UDG ctr A3G inactive
COc1ccc(Cc2n[nH]c(=S)n2C)cc1Br	APOBEC3G inh 42 | A3G conf 54 | UDG ctr A3G inactive
CC(/C=N/n1c(-c2cccnc2)n[nH]c1=S)=C\c1ccco1	APOBEC3G inh 71 | A3G conf 70 | UDG ctr A3G inactive
C=C(C)C(=O)Nc1ccc2c(c1)OCCOCCOCCO2	APOBEC3G inh 78 | A3G conf 86
CS(=O)(=O)C1=NN2C(=N)/C(=C\c3ccc(OC(=O)c4ccco4)cc3)C(=O)N=C2S1	APOBEC3G inh 62.1 (no result: H9c2 TAG inh) | A3G conf inactive | UDG ctr A3G inactive
Cc1ccccc1C(=O)NCC(=O)NNC(=S)NC(=O)c1ccccc1	APOBEC3G inh 43 (no result: H9c2 TAG inh) | A3G conf inactive | UDG ctr A3G inactive
O=C(O)c1ccc(-n2c(-c3ccc(Br)cc3)n[nH]c2=S)cc1	APOBEC3G inh 44 | A3G conf 65 | UDG ctr A3G inactive
CCCc1cc(-c2n[nH]c(=S)n2CC)cs1	APOBEC3G inh 43 | A3G conf 79 | UDG ctr A3G inactive
Oc1ccc(CNc2ccc(F)cc2)c2cccnc12	none
CC(=O)/C(=N/Nc1ccccc1C)N1CCOCC1	APOBEC3G inh 41 | A3G conf 36 | UDG ctr A3G inactive
CCN(CC)CCn1c2ccccc2c2n[nH]c(=S)nc21	PfGluPho inh 64, APOBEC3G inh 58 (no result: H9c2 TAG inh) | A3G conf 78 | UDG ctr A3G inactive
Cc1cc(NC(=O)CCCC(=O)NCc2ccccc2)no1	APOBEC3G inh 44 | A3G conf inactive
CCn1c(CCl)nc2cc(S(=O)(=O)N3CCOCC3)ccc21	none
Cn1c(=NC(=O)c2ccc(S(=O)(=O)N3CCCc4ccccc43)cc2)sc2cc(S(C)(=O)=O)ccc21	none (no result: H9c2 TAG inh)
O=C(CSc1cn[nH]n1)Nc1cccc(C(=O)O)c1	APOBEC3G inh 62 (no result: H9c2 TAG inh) | A3G conf 87 | UDG ctr A3G inactive
COc1ccc(N2C(=O)N(Cc3ccc(C)cc3)c3ccccc3S2(=O)=O)cc1	APOBEC3G inh 47 | A3G conf inactive
CN(Cc1ccccc1)S(=O)(=O)c1nnc(NC(=O)c2ccccc2)s1	none (no result: H9c2 TAG inh)
O=C1NN=C(CSc2n[nH]c(=S)s2)CS1	APOBEC3G inh 67 | A3G conf 67 | UDG ctr A3G inactive
CCN1CCN(c2ccc(S(=O)(=O)N3CCOCC3)cc2NC(=O)c2ccc(C)c(C)c2)CC1	none
O=C(COC(=O)Cc1n[nH]c(=O)c2ccccc12)Nc1cccc(C(F)(F)F)c1	none
COc1ccc(NC(=S)NC(=O)/C=C/c2ccco2)cc1	none
CCn1c(CCCCc2n[nH]c(=S)n2CC)n[nH]c1=S	APOBEC3G inh 46.9 | A3G conf 88.1 | UDG ctr A3G inactive
O/N=C1/CCc2cccc3cccc1c23	none (no result: H9c2 TAG inh)
CC1(CCc2ccccc2)NC(=S)N(c2ccc(Cl)cc2)N1 (stereo not drawn)	APOBEC3G inh 56.6 | A3G conf inactive
Cc1ccc(NC(=O)/C(=C\c2ccc([N+](=O)[O-])cc2)NC(=O)c2ccccc2)cc1	none
CC(/C=N/n1c(-c2n[nH]c3c2CCC3)n[nH]c1=S)=C\c1ccco1	APOBEC3G inh 55 | A3G conf 68 | UDG ctr A3G inactive
Cn1c(N)c(C(=O)COC(=O)c2cc(-c3ccccc3)nc3ccccc23)c(=O)n(C)c1=O	none (no result: PfGluPho inh, H9c2 TAG inh, H9c2 protect, NadD block)
C=CCn1c(COc2ccccc2)nnc1SCC(=O)N/N=C/c1ccc(C)cc1	none
Cc1sc(NC(=O)/C=C/C(=O)O)c(C(N)=O)c1-c1ccc(C(C)(C)C)cc1	none (no result: H9c2 TAG inh)
CCn1c(-c2csc(C(C)C)c2)n[nH]c1=S	APOBEC3G inh 51 (no result: H9c2 TAG inh) | A3G conf inactive
O=C(O)C1CCC1C(=O)Nc1nc(-c2ccc(Cl)s2)cs1 (stereo not drawn)	none
Cc1cc(C(=O)CSc2nnc(-c3cccs3)n2Cc2ccccc2)c(C)n1C	none
NC(=O)c1cc2ccccc2o/c1=N\NC(=O)c1ccccc1O	none (no result: H9c2 TAG inh)

High-throughput results: PubChem, Sanford-Burnham Center for Chemical Genomics
